# KDM5B inhibitor – blocks human KDM5B histone demethylase activity. 220,000 compounds, 2.6% hits. Q9UGL1. Potency, µM (titrated, usually from 57.7 µM), actives largely listed as inhibitors. KDM5B demethylase, FDH-coupled NADH fluorescence (FDH is formaldehyde dehydrogenase); active means well fitted inhibition curve with a large enough effect; further: nearly all actives have a fitted effect of over 70% in size
# Target sequence (Q9UGL1 whole entry, looked up): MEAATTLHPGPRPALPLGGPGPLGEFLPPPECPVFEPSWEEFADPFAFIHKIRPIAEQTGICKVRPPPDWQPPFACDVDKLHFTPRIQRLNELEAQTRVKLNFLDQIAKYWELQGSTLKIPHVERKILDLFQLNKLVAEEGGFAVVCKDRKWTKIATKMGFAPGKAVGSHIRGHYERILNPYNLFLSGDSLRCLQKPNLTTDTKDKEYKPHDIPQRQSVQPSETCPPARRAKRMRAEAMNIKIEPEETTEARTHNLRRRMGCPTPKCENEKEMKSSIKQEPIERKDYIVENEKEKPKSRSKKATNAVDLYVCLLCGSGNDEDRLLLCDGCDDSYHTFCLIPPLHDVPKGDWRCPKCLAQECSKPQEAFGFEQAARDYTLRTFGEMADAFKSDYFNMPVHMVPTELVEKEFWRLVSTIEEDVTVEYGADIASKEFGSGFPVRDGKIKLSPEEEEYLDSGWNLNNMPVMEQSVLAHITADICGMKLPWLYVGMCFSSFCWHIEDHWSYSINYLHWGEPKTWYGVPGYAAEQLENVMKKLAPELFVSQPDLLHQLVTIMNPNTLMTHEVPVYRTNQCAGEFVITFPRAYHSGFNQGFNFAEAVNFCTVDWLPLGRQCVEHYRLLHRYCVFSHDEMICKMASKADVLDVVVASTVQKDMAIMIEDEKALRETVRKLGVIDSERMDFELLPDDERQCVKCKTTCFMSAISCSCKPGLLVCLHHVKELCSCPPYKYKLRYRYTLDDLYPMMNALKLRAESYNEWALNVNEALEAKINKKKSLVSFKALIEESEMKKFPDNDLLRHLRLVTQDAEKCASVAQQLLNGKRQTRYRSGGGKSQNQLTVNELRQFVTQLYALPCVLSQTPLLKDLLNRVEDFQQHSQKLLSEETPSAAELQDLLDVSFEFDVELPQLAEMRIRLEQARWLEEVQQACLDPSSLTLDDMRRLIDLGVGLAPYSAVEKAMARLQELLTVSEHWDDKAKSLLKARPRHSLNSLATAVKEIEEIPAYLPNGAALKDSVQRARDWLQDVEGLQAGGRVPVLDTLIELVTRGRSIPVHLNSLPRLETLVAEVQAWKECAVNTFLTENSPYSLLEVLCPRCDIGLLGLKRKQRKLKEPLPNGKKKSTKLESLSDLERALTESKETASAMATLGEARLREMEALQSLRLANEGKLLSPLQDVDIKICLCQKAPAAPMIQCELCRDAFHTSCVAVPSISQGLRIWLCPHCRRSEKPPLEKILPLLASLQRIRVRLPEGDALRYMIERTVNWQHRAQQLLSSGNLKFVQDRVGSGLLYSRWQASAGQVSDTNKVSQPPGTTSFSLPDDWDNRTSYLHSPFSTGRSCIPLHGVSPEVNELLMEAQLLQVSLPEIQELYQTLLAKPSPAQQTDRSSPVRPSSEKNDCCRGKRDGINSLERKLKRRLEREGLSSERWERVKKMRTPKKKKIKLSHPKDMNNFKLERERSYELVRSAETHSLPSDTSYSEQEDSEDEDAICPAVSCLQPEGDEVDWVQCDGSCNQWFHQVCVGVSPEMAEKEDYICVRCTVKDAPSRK
#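 Inhibition is measured as reduced NADH fluorescence generation from FDH coupling to formaldehyde release. Truncated KDM5BΔAP at 200 nM final acts on H3K4me3 peptide (12.5 µM in substrate mix) in pH 7.5 HEPES buffer with Tween-20, 30 min, room temperature.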
# Numbers stand for hits; 0 = inactive; + = active, no number. This excerpt belongs to a sample that is enriched for hits.
SMILES,KDM5B inhibitor
O=C(Nc1ccncc1)c1ccc(COc2cc(Cl)ccc2Cl)cc1,0
COc1ccc(OC2CN(Cc3cccnc3)C2)cc1,0
COc1ccc(CN2C[C@H]3CN(Cc4c[nH]c5ccccc45)CCN3C2=O)cc1,0
CC(N(C)c1ccccc1)=[N+](C)c1ccccc1,0
CCc1c(C)cc(C(=O)N[C@@H]2[C@@H](Cc3ccccc3)[C@H]3OCC[C@@H]23)c(=O)n1C,28.2µM
O=C(CCc1ccccc1)N1CCC(Oc2cnc3c(ccn3-c3cncnc3)c2)CC1,0
O=C(NCC1CCN(c2cc(-c3ccccc3)[nH]n2)CC1)c1ccc[nH]c1=O,32µM
O=C(CSc1ncnc2ccccc12)Nc1cc(C(F)(F)F)cc(C(F)(F)F)c1,0
c1ccc(-c2noc(-c3cncnc3NCCc3cccs3)n2)cc1,28µM
CC(C)c1ccc(CC(=O)N2CCCc3ncc(C(=O)NCCc4cnc[nH]4)cc32)cc1,0
O=C(O)Cn1ccc2cc(OCCc3cccc(-c4ccc(F)cc4F)c3)cnc21,35µM
O=C(Nc1ccc2nnc(-c3ccc(C(=O)N4CCCCC4)cc3)n2c1)C1CCC1,20µM
COc1ccccc1-c1nc2nccc(-c3cccnc3)n2n1,0
Cc1ccc(S(=O)(=O)NC2CCN(C(=O)Cc3cccc(F)c3)CC2)cc1,0
COCc1ncc(C)n1CCNC(=O)c1cc(-c2cc(C)ccc2C)n[nH]1,0
Fc1cccc(Nc2nc(NC3CCCC3)nc3c2cnn3-c2ccccc2)c1,0
Cc1noc(-c2ccccc2NC(=O)c2ccncc2)n1,0
Cc1ccsc1CNCCCN(C)C,0
O=C1CCCC2=C1C(c1cc(Cl)ccc1O)C1=C(CCCC1=O)O2,0
O=C(NCc1ccc(CN2CCCCC2)cc1)c1cc(=O)[nH]c2ccccc12,0
O=[S+]([O-])(c1ccncc1)c1nnn2c1nc(N1CCC(F)CC1)c1ccccc12,0
O=C(C1CCCO1)N1CCN(Cc2coc(-c3ccc(F)cc3)n2)CC1 (stereo not given),0
Cc1ccsc1C(=O)NCC1Cn2cccc2C(=O)N1CC(C)C (stereo not given),0
Cn1nc(C(=O)NCc2cccc(Cl)c2)c2ccccc2c1=O,0
O=C(c1cn2c(n1)CN([S+](=O)([O-])c1cccc(C(F)(F)F)c1)CC2)N1CCOCC1,0
SMILES,KDM5B inhibitor
O=C(c1cnccn1)N1CC(c2nnc(-c3ccncc3)o2)C2(CCOCC2)C1 (stereo not given),0
O=C(O)C1C2CCC(C2)C1C(=O)NCCCN1CCOCC1 (stereo not given),0
O=C(Cc1c[nH]c2ncc(-c3ccccc3)cc12)NC1CCOCC1,28.2µM
COc1ccc(CCNC(=O)c2noc(-c3ccc(F)cc3)n2)cc1OC,0
Cc1ccc2[nH]c(=O)c(CCC(=O)N(C)Cc3cn(C)nc3C)cc2c1,32µM
COc1cccc(C(=O)NCc2coc(-c3cccs3)n2)c1OC,0
Cc1cccc(N2CCN(C(=O)C3CCN(C(=O)C4CC4)CC3)CC2)n1,22µM
CCn1cnnc1CC1CCN(C(=O)c2cc(-c3ccc(C)c(C)c3)nc3ccccc23)CC1,28.2µM
Cc1ccccc1C(=O)N1CC[C@](O)(c2ccccc2)[C@H](N(C)C)C1,0
COc1ccc(CN2CCNc3cnc(OCc4cccnc4)cc3C2)cc1,28.2µM
Cn1ccc(NC(=O)c2ccc(-c3ncc4cnc(-c5ccccc5)cn34)cc2)n1,7.9µM
CC12CCCC(C(N)=O)(CCC1)C2,0
CCCS(=O)(=O)N1CCC(c2noc(-c3cccnc3)n2)C1 (stereo not given),0
O=C(/C=C/N1CCN(C/C=C/c2ccccc2)CC1)C(F)(F)F,0
COc1cccc(NC(=O)c2ccc(-n3cnnn3)cc2)c1,0
COc1ccc(N2CCN(c3nc(C(=O)NCc4ccc(F)cc4F)cs3)CC2)cc1,0
O=C(NCc1ccc(F)cc1)c1cc(C2CC2)nc2onc(C3CCNCC3)c12,0
Cn1cnc(C(=O)N2CCC3(CC2)CC(N(Cc2ccc(F)cc2)C2CC2)CCO3)c1 (stereo not given),0
CN1CC(c2nc(C3CCOCC3)nn2CC(=O)O)CC1=O (stereo not given),0
CN1C(=O)c2cccn2CC1CNC(=O)C1(S(=O)(=O)c2ccc(Cl)cc2)CC1 (stereo not given),0
O=C(NCc1cccnc1)c1cccc2ccccc12,0
CCN(CC)c1ccc(/C=N/S(=O)(=O)c2cccs2)cc1,0
Cc1ccc(S(=O)(=O)c2nnn3c2nc(N2CCCCC2)c2ccccc23)cc1C,0
COc1cccc(C(=O)NCc2nnc3c(-c4nc(C)no4)cccn23)c1,28µM
O=C(NCc1ccc2c(c1)OCO2)c1ccc2c(c1)N(Cc1cccc(Cl)c1)C(=O)c1ccccc1S2,0
SMILES,KDM5B inhibitor
COc1ccccc1Nc1ncc2c(n1)CN(C(=O)c1ccnn1C)CCN2,0
Brc1ccc(-c2noc(-c3ccncc3)n2)cc1,0
Cc1noc(-c2cccc(F)c2)c1C(=O)NCCCc1ccccc1,0
Cc1ccccc1Cn1nc(C)c(NC(=O)Nc2cccc(F)c2)c1C,0
c1ccc(Nc2cc3c(cn2)CN(Cc2cnc[nH]2)CCN3)cc1,0
Cc1noc(-c2ccc(OCc3ccc(F)cc3)cc2O)c1-c1ccccc1,0
COc1cccc(NC(=O)c2nc3ccccc3nc2N2CCCC2)c1,0
CCc1cccc(C)c1NS(=O)(=O)c1cccc(C(F)(F)F)c1,0
Cc1cn2nc(C(=O)NC3CCc4ccccc43)cc2c(N2CCCC2)n1 (stereo not given),14.1µM
O=Cc1c[nH]c2cccc(Cl)c12,0
O=C1CCCN1c1cccc(-c2csc(-c3ccsc3)n2)c1,0
Cc1cc(C)c(-c2cc(-c3ccccc3)c3ccccc3n2)cc1C,0
COc1cccc(-c2cc(C(=O)N3CCN(c4ncccn4)CC3)c3ccccc3n2)c1,0
CSCC(=O)N[C@H]1CCN2C(=O)c3cc(-c4ccccc4)ccc3NC(=O)[C@H]12,0
CCOCc1cc(C(=O)O)ccc1OC,0
CN(C)S(=O)(=O)N1CCC(Oc2ccc(C(=O)N3C[C@H]4CC[C@H]3C4)cc2)CC1,0
C=CCNC(=O)c1coc(COc2ccc3c(c2)C(c2cccc(C)c2)N(C(=O)C2CC2)CC3)n1 (stereo not given),0
NS(=O)(=O)c1ccc(N/N=C/c2ccc(F)cc2)c([N+](=O)[O-])c1,0
O=C1c2cncnc2OCC(CNC(=O)C2(c3ccccc3)CC2)N1Cc1ccccc1 (stereo not given),0
CN(C)CCNC(=O)c1cc(-c2ccccc2F)cc2c1OCCN2Cc1cccnc1,35.5µM
CCCCn1c(CN2CCc3ccccc3C2)nc2c1c(=O)[nH]c(=O)n2Cc1ccccc1,0
NC(=O)c1cc(S(=O)(=O)NCC2CCN(Cc3ccc(F)cc3)CC2)cs1,0
O=C(NCc1ccccc1F)c1ccc2c(c1)CN(Cc1cccnc1)CCO2,0
COCc1ccc2c(c1)c(OC(C)(C)C(=O)NC1CCOCC1)nn2CCC(C)C,39.8µM
O=C(c1cn[nH]c1-c1ccc(Cl)cc1)N1CCCCC1,0
SMILES,KDM5B inhibitor
c1cncc(-c2cc(-c3ccc4cn[nH]c4c3)cn3cncc23)c1,35µM
O=C(Cc1ccc2c(c1)OCO2)N1CCNc2cnc(Nc3cccc(F)c3)nc2C1,31.6µM
O=C(C1CCCC1)N1CC2(CCN(Cc3ccc(Cl)cc3)C2)OCc2ccccc21 (stereo not given),0
O=C(CCC1CCCN(S(=O)(=O)c2ccc(F)cc2)C1)NC1CC1 (stereo not given),0
Cn1c(=O)c2c(ncn2Cc2ccc(Br)cc2)n(C)c1=O,0
COCCO[C@H]1C(=O)N(C2CCN(C(=O)c3cccnc3)CC2)[C@H]1c1ccncc1,0
Cc1ccc(C2=NC3(CCN(C(=O)c4cc(F)ccc4Cl)CC3)ON2)cc1,0
